Six1-Eya2 inh = qHTS Assay for Inhibitors of the Six1/Eya2 Interaction; 360,000 compounds, 0.56% hits; AlphaScreen GST-Six1/His-Eya2 binding, biochemical; active compounds read low; activity change, % (no concentration beside the values); in the data active = activity change below about -65%; inconclusive = mostly about -30% to -63%
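GST-Six1 + His-Eya2 (5X stock: 250/500 nM); Tris pH 8.0, 300 mM NaCl, 0.05% BSA, 0.02% Tween 20; GSH donor/Ni acceptor beads; 1 h 37 °C dark; AlphaScreen readout.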
Eya2 inh = qHTS Assay for Inhibitors of the Phosphatase Activity of Eya2; Protein phosphatase EYA2 (Homo sapiens), O00167; recombinant Eya2, OMFP fluorescence dephosphorylation (OMFP is methylfluorescein phosphate); Potency, µM (top dose mostly 76.9 µM), hits mostly inhibitors; 330,000 compounds, 0.006% hits; AID 488837, 2010
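Eya2 protein (added as 0.2 uM solution) was preincubated with compound for 10 min at ambient temperature in 50 mM HEPES pH 7.5, 50 mM NaCl, 5 uM MgCl2, 0.05% BSA, 1 mM DTT. OMFP (added at 50 uM) then reacted 10 min; fluorescence read at 485/525 nm.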
CtBP-E1A inh = qHTS Assay for Inhibitors of the CtBP/E1A Interaction; CtBP / adenovirus E1A interaction (AlphaScreen); AlphaScreen GST-E1A/His-CtBP binding, 1536-well; active compounds read low; activity change, % (concentration not given with the values); 340,000 compounds, 0.49% hits; AID 651724, 2012; in the data active = activity change below about -65%; inconclusive = mostly about -30% to -63%
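Homogeneous bead-based format: GST-tagged E1A captured on glutathione donor beads, His-tagged CtBP on nickel acceptor beads; compounds precede bead addition by 2 h at 37 °C.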
GALK inhibitor = qHTS Assay for Inhibitors of Human Galactokinase (GALK). P51570. Purified GALK, Kinase-Glo residual ATP luminescence. Potency, µM (top dose mostly 57.5 µM), hits mostly inhibitors. 270,000 compounds, 0.007% hits. AID 1868, 2009
Target sequence (P51570 whole entry, looked up): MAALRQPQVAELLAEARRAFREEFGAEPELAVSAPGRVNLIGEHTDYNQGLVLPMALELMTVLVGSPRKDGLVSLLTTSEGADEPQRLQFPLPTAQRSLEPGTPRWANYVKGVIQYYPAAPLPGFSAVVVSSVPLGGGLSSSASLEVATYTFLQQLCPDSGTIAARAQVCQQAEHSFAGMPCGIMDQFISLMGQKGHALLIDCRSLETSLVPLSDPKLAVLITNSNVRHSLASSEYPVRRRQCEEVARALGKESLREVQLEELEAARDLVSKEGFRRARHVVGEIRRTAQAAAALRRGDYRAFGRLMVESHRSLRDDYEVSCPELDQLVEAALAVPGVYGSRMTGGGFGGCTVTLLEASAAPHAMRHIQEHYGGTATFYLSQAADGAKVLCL
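GALK at 5 nM final was combined with compound, 35 uM ATP and 100 uM galactose in HEPES pH8.0 with MgCl2 and DTT. The reaction ran one hour at room temperature before luminescent ATP detection.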
Anesthetic bind = qHTS Assay for Identification of Novel General Anesthetics; Potency, µM (highest dose often 77.5 µM), hits mostly inhibitors; AID 485281, 2010; 350,000 compounds, 0.074% hits; apoferritin/1-aminoanthracene competitive binding, fluorescence; also: nearly all actives have a fitted effect of over 20% in size
Target sequence (P02791 2-175 limits assumed): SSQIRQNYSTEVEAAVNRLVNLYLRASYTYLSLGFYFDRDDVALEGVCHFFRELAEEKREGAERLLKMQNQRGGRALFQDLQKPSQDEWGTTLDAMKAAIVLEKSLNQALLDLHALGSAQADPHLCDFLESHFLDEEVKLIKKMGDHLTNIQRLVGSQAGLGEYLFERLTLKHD
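10 uM apoferritin + 50% sat. 1-AMA, PBS; cpd 10 min RT; Ex380/Em535 endpoint; normalized to free probe vs complex; 4-param Hill fit; propofol titration as pos. ctrl.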
JMJD2E inh = qHTS Assay for Inhibitors of Human Jumonji Domain Containing 2E (JMJD2E) | Lysine-specific demethylase 4E (Homo sapiens), B2RXH2 | JMJD2E catalytic domain, FDH-coupled NADH fluorescence (FDH is formaldehyde dehydrogenase) | Potency, µM (series often up to 57.1 µM), actives largely listed as inhibitors | 230,000 compounds, 1.6% hits; active = well fitted inhibition curve with a large enough effect, not every such curve was filed as active; inconclusive = small, poorly fitted or top-dose-only effect, or another doubt; inactive = no such curve, though single readings can be large or run the other way; also: nearly all actives have a fitted effect of over 50% in size
Numbers stand for hits; - = inactive; ? = inconclusive; . = no result shown; ! = not confirmed by another sample; [ ] = another dose, or the depositor's remark. The sample as a whole holds a higher share of hits than the screen did. Unless noted, calls follow the shape of the dose curve; as a rule, active = well fitted curve in the direction sought with a large enough effect; inconclusive = small, poorly fitted or top-dose-only effect, or another doubt; inactive = no such curve, though single readings can be large; an effect the other way counts as inactive or inconclusive.

SMILES	Six1-Eya2 inh	Eya2 inh	CtBP-E1A inh	GALK inhibitor	Anesthetic bind	JMJD2E inh
Cc1nn(-c2ccccc2)c2[nH]c(=O)c(CNc3ccc(N4CCOCC4)cc3)cc12	-69.7	-	-69.1	-	-	?
CCCCN(CC)S(=O)(=O)c1ccc(C(=O)Nc2nnc(-c3cccs3)o2)cc1	-	-	-	-	-	25.1µM
Fc1ccc(Nc2nc3nonc3nc2Nc2cccc(C(F)(F)F)c2)cc1	.	.	.	.	-	.
COc1ccc2c(c1OC)C(=O)OC2CC(=O)c1ccc(O)c(O)c1 (stereo not given)	-	-	-	-	-	14.1µM
Cc1cccc(C[C@H](C(=O)O)N2C(=O)c3ccc(C(=O)O)cc3C2=O)c1	.	-	.	.	-	.
O=C1C(Nc2cccc(O)c2)=C(N2CCCCC2)C(=O)c2ccccc21	-71	-	-	-	-	-
Cc1cccc([C@@H]2CN(C)CCc3c2cc(O)c(O)c3Cl)c1	.	.	.	.	.	14µM
Cc1ccc(NC(=O)CSc2nc3c(oc4ccccc43)c(=O)n2Cc2ccco2)cc1	.	.	.	.	-	.
COc1cccc(N=Nc2ccc3ccccc3c2O)c1	-82	-	.	-	-	.
O=C(Nc1ccc([N+](=O)[O-])cc1)c1ccc(S(=O)(=O)N2CCCC2)cc1	-	-	-	-	-	.
Cc1cccc(NC(=O)Oc2ccc(Cl)c3cccnc23)c1	-91.9	.	?	.	.	.
COc1ccc(-c2c(C)[nH]n3c(=O)c(Cc4ccccc4)c(C)nc23)cc1OC	-67	-	?	-	-	-
CO/S(=N\S(=O)(=O)c1ccc(Cl)cc1)c1ccc([N+](=O)[O-])cc1 (stereo not given)	.	-	.	.	.	.
OC1CC(c2ccco2)NC2(CCCCC2)C1 (stereo not given)	-	-	-	-	-	22µM
Cc1ccc(Nc2nnc(SCC(=O)NCC3CCCO3)s2)cc1 (stereo not given)	?	-	-	.	.	.
O=C(O)COc1ccc(C=C2SC(=S)N(c3ccccc3)C2=O)cc1	-	.	-92.5	.	.	.
Cc1ccc(C)c(NC(=S)c2ccc3ccccc3n2)c1	?	-	?	-	-	-
COc1ccc2c(c1)C(=O)[C@H](OC(=O)NCc1ccc3c(c1)OCO3)[C@@H](c1ccc(OC)c(Br)c1)O2	.	.	.	.	.	-
COc1cccc(CNc2ccc3[nH]c(=O)[nH]c3c2)c1OCc1ccc(F)cc1	?	-	-	-	-	.
O=C(NNC(=O)C1CC1)c1ccccc1[N+](=O)[O-]	-	-	-	-	-	.
Oc1ccc(-c2nc3ccc4ccccc4c3c3c2CCC3)cc1O	?	-	-	-	-	25.1µM
O=C(/C=C/c1ccco1)Nc1nc(-c2ccccn2)cs1	-74	-	.	-	-	-
O=C(NC(NCc1ccccn1)(C(F)(F)F)C(F)(F)F)c1ccco1	-73	-	?	-	-	-
CC(=O)Sc1nc(-c2ccccc2)[nH]c1S(=O)(=O)c1ccc(C)cc1	-	-	-	-	-	10µM
CNc1cncc(-c2cccc(C(C)=O)c2)n1	-	.	-	.	.	.
SMILES	Six1-Eya2 inh	Eya2 inh	CtBP-E1A inh	GALK inhibitor	Anesthetic bind	JMJD2E inh
CCOC(=O)Cc1csc(-n2sc3ccccc3c2=O)n1	-	-	-	-	-	10µM
N#Cc1ccc(/C=N/NC(=S)Nc2ccc(S(=O)(=O)N3CCOCC3)cc2)cc1	-	-	-	-	-	-
Clc1ss/c(=N\c2ccccn2)c1Cl	-91.7	-	-86.3	-	-	-
COC(=O)N/N=C/c1ccc(-c2ccc(C)c(Cl)c2)o1	-	-	-	-	-	?
COc1ccc(NC(=O)Nc2cccc(-c3cn4cccnc4n3)c2)cc1	.	.	.	.	-	.
CCOc1ccc(Nc2cc3n(c(=O)n2)CCc2cc(OC)c(OC)cc2-3)cc1	-84	-	-	-	-	.
Oc1c(I)cc(I)c2cccnc12	-66.6	-	-73.0	.	-	14.1µM
COC(=O)Cc1[nH]n(-c2nc3ccccc3s2)c(=O)c1C(C)=Nc1ccc(Cl)cc1	-	-	-	-	-	35µM
O=C(CCn1c(=O)c2sccc2n(Cc2cccc(F)c2)c1=O)NCc1ccc2c(c1)OCO2	.	.	.	.	-	.
COc1cc(CNCCNC(=O)c2nonc2N)ccc1OCc1ccc(Cl)cc1	-	-	-	-	13µM	-
CC(Oc1ccccc1)C(=O)Nc1nc(-c2ccccn2)cs1 (stereo not given)	-67.5	-	-86.6	.	.	.
COc1ccc(C2CC(c3ccccc3)Oc3c(C)ccc(C(C)C)c32)cc1 (stereo not given)	.	.	.	.	-	.
Cc1c(C(=O)Nc2nc(-c3ccccn3)cs2)oc2ccccc12	-73	-	-86	.	.	.
COC(=O)CCCC1=CC2=CC(=O)C(C)(OC(=O)c3cccs3)C(=O)C2=CN1CCc1c[nH]c2ccccc12 (stereo not given)	-	-	?	-	-	5.6µM!
CCOc1ccc(CC(=O)NC2CC(=O)N(c3ccc(C)c(C)c3)C2)cc1 (stereo not given)	.	.	.	.	-	.
Cc1cccc(Nc2nc(Nc3cccc(C)c3)nc(N3CCOCC3)n2)c1	.	.	.	.	-	.
O=c1cc(O)n(C2CCCCCC2)c(=O)[nH]1	-	-	-	-	-	.
CCCN(CCC)S(=O)(=O)c1ccc(N2CCCCS2(=O)=O)cc1	.	.	.	.	-	.
COC(=O)Cc1[nH]n(-c2nc3ccccc3s2)c(=O)c1C(C)=Nc1ccc(C)cc1	-	-	-	-	-	?
COc1ccc(C2CC(=O)C(CS(=O)(=O)c3ccccc3)C(=O)C2)cc1 (stereo not given)	-	-	.	-	31.6µM	-
Oc1cc2c(cc1O)[C@H]1c3ccc(O)c(O)c3OC[C@@]1(O)C2	-	-	-	.	.	3.5µM
Cc1ccccc1Nc1c(-c2cccnc2)nc2ccccn12	-	-	-	.	-	?
CCCC(=O)OCC(=O)Nc1ccc([N+](=O)[O-])cc1C#N	-	-	-	-	-	-
COC(=O)C1C[C@@H]2C3=C(C(=O)[C@@](C)(NC(=O)c4ccccc4)C3[C@H](C(=O)OC)C1)[C@H](C)n1c(=O)n(-c3ccccc3)c(=O)n12 (stereo not given in full)	.	.	.	.	-	.
C=CC[n+]1ccc(/C=C2\C=Cc3cc(C)ccc3N2CC)c2ccccc21	-72.9	?	-	-	?	3.16µM
